# In PubChem BioAssay (NCI):
# Compounds without any hit were thinned out: in the full panel of roughly 79,000, 15% have a hit. Unmarked numbers belong to inactive results. Activity calls are given as the source filed them. Cut-off read from the data, not from the text of the source: active = growth inhibition above about 70%; inactive = the rest.
# Experiment: NCI Yeast Anticancer Drug Screen. Data for the rad50 strain (AID 155);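 note: 0% = growth of vehicle-only cultures of the same strain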
# Details: S. cerevisiae rad50 strain growth inhibition; at 50.0 µM; hits give high values
# Procedure: Growth inhibition of yeast strains with defined genetic alterations is measured as a screen for potential anti-cancer activity. Selected strains with alterations in DNA damage repair or cell cycle control were exposed to compounds and growth inhibition was measured relative to vehicle treated controls. The strain used in this assay is rad50
row,SMILES,growth inhibition
1,O=[N+]([O-])c1cccc(S(=O)(=O)NC2c3ccccc3Oc3ccccc32)c1,22%
2,CC(Nc1cccc(Cl)c1)c1ccncc1 (stereo not given),4.05%
3,COc1nc(OC)c2[nH]cnc2n1,17.6%
4,COC(=O)[C@]1(C)CCC[C@@]2(C)C1CC[C@@]13C=C(C(C)C)[C@@H](CC1=O)CC23 (stereo not given in full),10.7%
5,O=C1Nc2n[nH]c(=S)n2NC12c1ccccc1-c1ccccc12,-45.8%
6,CCOc1ccc(Nc2nc(N)nc(N)c2N)cc1,2.85%
7,c1csc(C2N3CCN(CC3)C(c3cccs3)N3CCN2CC3)c1 (stereo not given),-1.6%
8,O=C(NNC1=NCCN1)c1ccco1,-7.5%
9,c1cncc(Cc2nc3ccccc3[nH]2)c1,-26.9%
10,CC1CC(C2=CC=CCS2)=Nc2ccccc2S1 (stereo not given),-8.25%
11,Cc1ccc(S(=O)(=O)O/C=C2/CCOC2=O)cc1,29.6%
12,O=C(NCCCCN1CCCC1)C(c1cc2ccccc2s1)C1CCCCC1 (stereo not given),20.1%
13,CC(N(C)Cc1ccccc1)C(C)(O)c1ccccc1 (stereo not given),-10.4%
14,CCCc1sc(NC(C)=O)nc1-c1ccccc1,1.2%
15,COc1ccc(OC)c2cc3c(cc12)C(=O)C(C)=C(C)C3=O,6.15%
16,CN(O)C(=O)Cc1ccccc1,3.5%
17,CN(CC(=O)O)C(=N)N,-8.3%
18,O=C(O)Cc1ccc(OCCCCCOc2ccc(CC(=O)O)cc2)cc1,6.05%
19,NC(=O)c1ncnc2nc[nH]c12,-14.2%
20,O=C1NC(=O)C(=O)N1,25.8%

row,SMILES,growth inhibition
1,CCC(CC)C(O)(C(=O)O)C(CC)CC,14.1%
2,O=C1C2=Cc3ccccc3OC2(O)Oc2ccccc21 (stereo not given),8.1%
3,O=C1CCc2ccccc21,-26.6%
4,O=C1OC(=O)C2C1C1c3ccccc3C2(Br)c2ccccc21 (stereo not given),-3.15%
5,O=C(Nc1ccc(F)cc1)Nc1cccc(C(=O)O)c1,20%
6,CC(C)(C)OC(=O)N(CCCN)CCCCN,-7.65%
7,COC(=O)c1cc2ccc(O)c(O)c2cn1,41.1%
8,Cc1ccnc(N=C/C=C2/C=CC=CN2O)c1,0.25%
9,Oc1ccc(-c2csc(Nc3ccccn3)n2)cc1O,98.4% (active)
10,N=C(N)SCC(O)c1ccccc1 (stereo not given),6.35%
11,COc1ccc(C(=O)CCN(C)C)c2ccccc12,-9.1%
12,CCCCCCCCC(=O)Nc1nc2nc[nH]c2c(=O)[nH]1,-9.65%
13,C[CH2][Sn]([CH2]C)([O]C(=O)c1ccc2c(c1)OC(C)(C)O2)[O]C(=O)c1ccc2c(c1)OC(C)(C)O2,51.3%
14,Cc1ccc(C(CCCl)OC(C)C)cc1 (stereo not given),7%
15,COC(=O)C(Cc1nc2ccccc2[nH]c1=O)C(=O)C(=O)Nc1ccc([N+](=O)[O-])cc1[N+](=O)[O-] (stereo not given),7.25%
16,O=C(O)C(Sc1ccccc1)c1ccccc1 (stereo not given),0.8%
17,COCC(=O)Nc1ccccc1,-13.5%
18,COc1ccc2nc3cc(Cl)ccc3c(NN3CCN(CCO)CC3)c2c1,-24.1%
19,CC(C)(C)C(OC(=O)Cc1ccccc1)c1ccc2c(c1)OCO2 (stereo not given),-9.05%
20,Cc1cc(O)c(C(C)C)cc1S(=O)(=O)O,0.7%
